Source: PubChem (several laboratories)
Shown are actives, neighbours in structure and some others; about 1.3% of the full set was active somewhere.
ADAM17 inh: inhibits human ADAM17 | recombinant ADAM17, EDANS/DABCYL FRET peptide cleavage | P78536 | inhibition, % at 6.95 µM | 0.83% of 370,000 active | AID 720648;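 active = inhibition above the mean of compounds lying between control limits plus 3 SD, set per campaign, cut at about 8.5% in these data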;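 note: 0% = DMSO-only wells as the low control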
NPR2 activator: GC-B (human) receptor activation; P20594; HEK293-GC-B cells, CNP EC30, cGMP TR-FRET; 0% at EC30 CNP, 100% saturating CNP; activation, % at 10 µM; 0.11% of 370,000 active; AID 1920062;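 active = activation at 10 µM reaching about 35% in either raw or pattern-adjusted values, limit read from the data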
Target sequence (P20594 whole entry, looked up): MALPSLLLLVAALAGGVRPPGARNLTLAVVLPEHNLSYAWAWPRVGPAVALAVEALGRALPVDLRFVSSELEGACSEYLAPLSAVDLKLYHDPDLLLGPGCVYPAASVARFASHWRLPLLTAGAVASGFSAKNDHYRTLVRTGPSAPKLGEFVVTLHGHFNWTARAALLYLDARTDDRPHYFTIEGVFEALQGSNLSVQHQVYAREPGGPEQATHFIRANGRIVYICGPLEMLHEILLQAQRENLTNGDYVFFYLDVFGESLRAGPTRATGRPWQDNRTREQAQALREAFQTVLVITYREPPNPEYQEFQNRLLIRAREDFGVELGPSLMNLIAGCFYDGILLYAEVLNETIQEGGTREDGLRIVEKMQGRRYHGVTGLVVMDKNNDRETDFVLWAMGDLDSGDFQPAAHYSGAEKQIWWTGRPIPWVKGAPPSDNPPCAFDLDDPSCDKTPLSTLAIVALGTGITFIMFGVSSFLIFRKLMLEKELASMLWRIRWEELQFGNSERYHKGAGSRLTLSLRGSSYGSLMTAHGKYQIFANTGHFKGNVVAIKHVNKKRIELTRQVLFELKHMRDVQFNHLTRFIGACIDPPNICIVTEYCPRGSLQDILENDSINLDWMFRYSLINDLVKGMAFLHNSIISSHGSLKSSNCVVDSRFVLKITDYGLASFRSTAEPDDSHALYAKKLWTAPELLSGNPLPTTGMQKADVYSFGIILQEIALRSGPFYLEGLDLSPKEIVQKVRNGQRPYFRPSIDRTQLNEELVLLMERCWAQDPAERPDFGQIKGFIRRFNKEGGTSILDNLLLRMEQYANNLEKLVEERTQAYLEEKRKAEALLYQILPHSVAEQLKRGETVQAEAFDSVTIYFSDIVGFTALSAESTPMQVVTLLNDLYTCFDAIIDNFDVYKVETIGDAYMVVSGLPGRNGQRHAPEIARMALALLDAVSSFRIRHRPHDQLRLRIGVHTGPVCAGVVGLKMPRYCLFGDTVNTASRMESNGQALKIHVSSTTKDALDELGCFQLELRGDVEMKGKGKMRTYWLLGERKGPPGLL
ADAM10 inh: inhibits human ADAM10 | recombinant ADAM10, EDANS/DABCYL FRET peptide cleavage, 3 h | 0.62% of 370,000 active | AID 720582 | O14672 | inhibition, % at 7 µM;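 active = inhibition above a per-campaign cutoff equal to the mean of compounds falling between control-based bounds plus 3 SD, cut at about 20% in these data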;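 note: 0% = DMSO wells while the 100% control is not disclosed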
GC-A act: GC-A (human) enzyme activation | 0.14% of 370,000 active | activation, % at 10 µM | HEK293 GC-A cells, cGMP TR-FRET, EC30 ANP; 0% at EC30 ANP, 100% saturating ANP | P16066; in the data active = activation above about 40%
ADAM10 counter: inhibits human ADAM10 in ADAM17 exosite counter-screen. shares compounds with ADAM17 inh. recombinant ADAM10, EDANS/DABCYL FRET peptide cleavage, 3 h. inhibition, % at 6.95 µM. 47% of 2,900 active. AID 743256;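 active = mean inhibition over the triplicate runs exceeds the activity threshold set in the earlier primary screen, cut at about 20% in these data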;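 note: 0% = DMSO wells and 100% = marimastat wells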
ADAM17 confirm: human ADAM17 inhibition, confirmation | inhibition, % at 6.95 µM | recombinant ADAM17, EDANS/DABCYL QFRET peptide cleavage | 65% of 2,900 active | AID 743257 | shares compounds with ADAM17 inh;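 active = mean inhibition across replicates above the hit cutoff set in the primary screen, cut at about 8.5% in these data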;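 note: 0% = DMSO wells and 100% = marimastat wells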
* = called active by the depositor; i = inactive; · = no result shown.

SMILES	ADAM17 inh	NPR2 activator	ADAM10 inh	GC-A act	ADAM10 counter	ADAM17 confirm
CC(C)(C)c1ccc(OCc2nc(-c3ccccn3)no2)c(Br)c1	8.7*	10.8	15.6	-0.8	15.3	18.4*
O=C(/C=C/c1cccs1)Nc1ccc(N2CCOCC2)c(S(=O)(=O)Nc2cc(Cl)ccc2Cl)c1	-0.5	0.8	-6.1	0.0	·	·
COc1ccc(N(CC(=O)Nc2ccccc2OC)S(=O)(=O)c2ccccc2)cc1Cl	8.0	-13.6	12.7	-13.8	·	·
O=C(CSc1nnc(SCc2cccc3ccccc23)s1)N/N=C/c1c[nH]c2ccccc12	12.1*	-4.4	15.6	-3.9	16.8	9.9*
COC(=O)[C@@]12CCCCC=C1N(CCc1ccc(Cl)cc1)C(=O)[C@H]2CC(=O)NCC12CC3CC(CC(C3)C1)C2	-4.1	-0.5	-0.9	0.3	·	·
O=C(NCc1ccccc1)c1ccc(-c2ccc(F)c(F)c2)c2ccoc12	3.0	4.9	6.2	-2.5	·	·
COc1ccc(CCNC(=O)c2cc(-c3ccco3)nc3ccccc23)cc1	9.5*	-6.4	15.9	-4.7	i	-270.9
C/C(=N\N=C(/N)SC1CC(=O)N(c2ccc(Cl)cc2)C1=O)c1cccs1 (centres undefined)	10.8*	-5.9	15.4	-5.7	35.2*	17.8*
CCOc1ccc(S(=O)(=O)Nc2ccc(F)cc2)c(C)c1C	9.5*	-0.4	17.6	3.0	16.7	12.0*
O=c1c(Cc2ccc(Cl)cc2Cl)c(O)ccn1Cc1ccc(Cl)cc1	10.8*	3.3	19.1	1.0	25.8*	16.2*
Cc1cc(OCCCN2CCC(C(O)(c3ccccc3)c3ccccc3)CC2)ccc1Br	2.2	-8.7	-3.5	-14.1	·	·
Cc1cc(Cl)ccc1OCC(=O)N(Cc1ccco1)c1c(N)n(Cc2ccccc2)c(=O)[nH]c1=O	-0.9	1.1	-7.4	-5.2	·	·
O=S1(=O)CC(N2CCCC2)CN1Cc1cn(Cc2ccccc2)nn1 (centres undefined)	-0.1	5.6	-3.7	3.8	·	·
CC(=O)C1(O)CCC2C3CCC4CC(O)CCC4(C)C3C(=O)CC21C (centres undefined)	-3.5	-2.4	-3.1	2.3	·	·
COc1ccccc1C(=O)N1CCCC(c2nc(-c3cccs3)no2)C1 (centres undefined)	2.3	-1.7	-10.6	2.2	·	·
COc1ccc(C[C@H]2CN3C(=NC[C@@H]3C)N2CCNC(=O)CCC2CCCCC2)cc1	10.9*	2.9	17.8	-2.5	-11.0	-1.4
CC(=O)N1CC(C)Sc2ccc(S(=O)(=O)NCCc3ccccc3)cc21 (centres undefined)	5.8	-1.4	-2.4	7.9	·	·
Cc1nn(CCCC(=O)Nc2cc(Oc3ccccc3)cc([N+](=O)[O-])c2)c(C)c1[N+](=O)[O-]	11.6*	-5.2	17.2	-7.1	38.6*	19.5*
C=CC[C@H](CC(=O)NCCO)C(=O)N[C@H](COC(=O)[C@H](CC=C)CC(=O)OC(C)(C)C)Cc1c[nH]c2ccccc12	-1.3	-5.0	1.7	2.7	·	·
COc1cc(CCC(=O)N2CCN(c3cccc(C)c3C)CC2)cc(OC)c1OC	-0.4	-2.5	-3.5	-11.6	·	·
CCCOC(=O)c1ccc(Oc2c(-c3ccc(OCC)cc3O)n[nH]c2C)cc1	9.8*	6.0	19.0	-2.6	24.4*	14.8*
COc1ccc(C(=O)NC(=O)COC(=O)c2ccc(C)o2)cc1	1.3	-0.2	-3.2	1.3	·	·
C[C@@H]1CN([C@H](C)CO)C(=O)c2cc(NC(=O)Cc3ccccc3)ccc2O[C@H]1CN(C)Cc1ccc(Oc2ccccc2)cc1	9.2*	-0.9	18.6	-3.1	28.3*	19.5*
CCCc1ccc(Oc2c(-c3ccc(O)c(C)c3O)n[nH]c2C)cc1	9.0*	-1.5	5.1	19.1	6.3	8.3
CCCCCCn1c(=O)n2n(c1=O)[C@@H]1CN(S(=O)(=O)c3ccc(C)cc3)C[C@]1(O)[C@@H](OC(=O)NCc1ccc(OC)c(OC)c1)C2	9.8*	-1.3	16.9	-3.5	23.1*	13.9*
SMILES	ADAM17 inh	NPR2 activator	ADAM10 inh	GC-A act	ADAM10 counter	ADAM17 confirm
O=C(O)c1ccc(-n2cccc2/C=C2/SC(=O)N(CC(=O)N3CCCC3)C2=O)cc1	-4.1	2.5	-12.3	-6.2	·	·
COc1ccc(NC(=O)Nc2ccc([N+](=O)[O-])cc2)cn1	6.5	-2.8	-8.9	0.5	·	·
CCN(CC)S(=O)(=O)c1ccc(C(=O)OCn2nnc3ccccc3c2=O)cc1	10.4*	0.9	11.9	3.6	6.7	5.4
O=c1[nH]c(C2CCN(S(=O)(=O)c3ccc4c(c3)OCCO4)CC2)nc2c1nnn2Cc1ccccc1	0.6	-6.1	4.5	-2.5	·	·
CC(=O)N1c2ccc(S(=O)(=O)NCCc3ccc(S(N)(=O)=O)cc3)cc2CC1C (centres undefined)	-0.3	4.0	-4.1	4.9	·	·
COc1ccc(NC(=O)[C@@H]2CCCN2S(=O)(=O)c2ccccc2F)cc1S(=O)(=O)N1CCCCC1	-2.3	8.0	-6.7	-2.0	·	·
O=C(NCc1ccccc1)C1CCCN(C(=O)NCc2ccccc2)C1 (centres undefined)	-0.7	-1.8	3.6	3.4	·	·
O=C(COC(=O)CNS(=O)(=O)c1cccc(Br)c1)Nc1ccccc1Sc1ccccc1	9.9*	-2.6	15.2	2.1	26.5*	14.5*
C=CCC[C@@H](Cc1ccc(F)cc1)C(=O)OC[C@H](C)NC(=O)[C@@H](CC=C)CC(=O)N(CCO)Cc1ccccc1	9.8*	-7.1	19.1	-13.1	6.4	7.2
CC(C)(C)OC(=O)[C@H](Cc1ccccc1)NCC(=O)OCc1ccc(C(=O)NCc2ccccc2)cc1	8.7*	3.9	12.9	-6.0	10.5	8.1
CC(=O)Nc1ccc(-c2csc(NC(=O)C3CSC4(C)CCC(=O)N34)n2)cc1 (centres undefined)	-14.3	-4.5	-25.5	-1.1	·	·
CCN(CC)C(=O)c1ccc2c(=O)n(Cc3cccc(Br)c3)c(=S)[nH]c2c1	0.3	4.5	2.8	22.4	·	·
CC(C)Cn1cnc2c(Sc3c([N+](=O)[O-])ncn3C)nc(N)nc21	9.4*	8.8	13.0	7.3	16.4	7.8
Nc1nc(N)c2ncn(C3C=CC(CO)C3)c2n1 (centres undefined)	-0.7	7.0	-18.9	2.9	·	·
Cn1c(=O)c2c(ncn2CC(=O)Nc2nc(-c3ccc(F)c(F)c3)cs2)n(C)c1=O	8.8*	-8.7	2.3	2.0	-6.2	0.4
COc1ccccc1N1CCN(C(=O)c2ccccc2Oc2ccccc2)CC1	15.0*	-14.9	13.5	-13.0	-1.8	-0.3
COc1ccc(NC(=O)CSc2ccc([N+](=O)[O-])cc2)cc1S(=O)(=O)N1CCOCC1	1.4	-6.1	-8.1	-1.3	·	·
O=C(CSc1nnc(-c2ccccc2)n1-c1ccc(Cl)cc1)NN=Cc1c[nH]c2ccccc12	10.9*	-10.9	19.6	-12.6	29.5*	12.2*
Cc1cc(OCC(=O)Nc2sc3c(c2C#N)CC(C)(C)NC3(C)C)c(C(C)C)cc1Cl	-2.4	1.9	1.9	3.0	·	·
COc1ccc2c(c1)[C@H]1[C@H](CO2)[C@H](c2ccccc2)[C@]2(C)C(=O)Nc3ccccc3C(=O)N12	5.7	-1.7	14.8	-4.7	·	·
O=C(O)c1cc(O)c2c(c1)[C@H]([C@H]1c3cc(C(=O)O)cc(O)c3C(=O)c3c(O[C@@H]4O[C@H](CO)[C@@H](O)[C@H](O)[C@H]4O)cccc31)c1cccc(OC3O[C@H](CO)[C@@H](O)[C@H](O)[C@H]3O)c1C2=O (some centres undefined)	15.8*	-31.1	-255.1	-40.8	-367.3	9.7*
O=C1C(Cc2ccccc2)NC(=S)N1c1ccccc1 (centres undefined)	10.1*	-0.4	13.3	5.9	-1.9	1.8
Cc1ccc(C(=O)NC2CCN(CCCC(=O)c3ccc(F)cc3)CC2)cc1	-3.7	-8.1	-3.5	7.5	·	·
